# Assay results taken from PubChem BioAssay (EPA / NIEHS).
# Activity calls are given as the source filed them. Rule for the calls: active = hit-call score of the fitted dose curve at least 0.9, where 1 is the maximum; inactive = score below 0.9.
# Test: APR_HepG2_CellCycleArrest_72hr: Apredica 72-hour HepG2 Assay for Cell Cycle Arrest (AID 2282914)
# Details: high-content imaging, actives raise or lower the signal
# Procedure: APR_HepG2_72hr is a cell-based, multiplexed-readout assay that uses HepG2, a human liver cell line, with measurements taken at 72 hours after chemical dosing in a 384-well plate.APR_HepG2_CellCycleArrest_72hr is one of 10 assay component(s) measured or calculated from the APR_HepG2_72hr assay. It is designed to make measurements of cell phenotype, a form of morphology reporter, as detected with fluorescence intensity signals by HCS Fluorescent Imaging technology.Data from the assay component APR_HepG2_CellCycleArrest_72hr was analyzed into 1 assay endpoint. This assay endpoint, APR_HepG2_CellCycleArrest_72hr, was analyzed with bidirectional fitting relative to DMSO as the negative control and baseline of activity. Using a type of morphology reporter, measures of all nuclear dna for gain or loss-of-signal activity can be used to understand the signaling at the pathway-level as they relate to the gene . Furthermore, this assay endpoint can be referred to as a primary readout, because this assay has produced multiple assay endpoints where this one serves a signaling function. To generalize the intended target to other relatable targets, this assay endpoint is annotated to the cell cycle intended target family, where the subfamily is arrest.
# Cells were treated with dimethyl sulfoxide (DMSO) as a solvent control at a final concentration of 0.5% v/v or with compounds in DMSO with a resulting final DMSO concentration of 0.5% v/v. Compound treatment was done at concentrations of 0.39, 0.78, 1.56, 3.12, 6.24, 12.5, 25, 50, 100, and 200 uM in duplicate on each plate. Cells were treated with compounds for 1, 24, or 72 hr. Carbonyl […] m-chloro-phenylhydrazone (CCCP) and taxol were used as positive controls for mitochondrial function and cytoskeletal stability, respectively; DMSO served as the negative control for this experiment. Cells were fixed by the direct addition of 50 uL formaldehyde in Hank's Balanced Salt Solution (HBSS) to a final concentration of 3.7%. After incubation in the fixation medium for 30 min at room temperature (293-298 K), cells were rinsed twice with HBSS and treated with cell permeabilization buffer (16 uL of 0.5% Triton X-100) for 10 min at room temperature (293-298 K) before labeling. For mitochondrial membrane potential and mitochondrial measurements, pre-fixed cells were incubated with 50 uL of MitoTracker Red CMXRos (Invitrogen) at a concentration of 250 nM for 30 min before fixation. In the remaining cases, post-fixed cells were labeled by incubation with a multiplexed mixture of primary antibodies in HBSS for 60 min at room temperature (293-298 K) to detect immunoreactivity of c-Jun (1:500), phospho-histone H3 (1:100), phospho-histone H2A.x (1:200), p53 (1:400), alpha-tubulin (1:200) and Hoechst 33342 (2 ug/mL). Cells were labeled for multiplexed imaging on two separate plates: a) Hoechst 33342, MitoTracker Red, phospho-histone H3, and alpha-tubulin, and b) Hoechst 33342, phospho-histone H2A.x, and c-Jun. A final rinse with HBSS (50 uL) was performed before analysis. The primary and secondary antibodies for the proteins were phospho-histone H3 (rabbit anti-phospho-histone H3 and FITC-donkey anti-rabbit IgG), phospho-histone H2A.x (mouse anti-phospho-histone H2A.x and FITC-donkey anti-mouse IgG), c-Jun (rabbit anti-phospho-c-Jun and Cy3-donkey anti-rabbit IgG), p53 (sheep anti-p53 and Cy5-donkey anti-sheep IgG), alpha-tubulin (mouse anti-alpha-tubulin and Cy5-donkey anti-mouse IgG). These antibodies are available as the CellCiphr HepG2 assay kit (Millipore).Digital images of each well were captured using a Cellomics ArrayScan VTI (Thermo Scientific Cellomics) (0.8 NA objective, 0.63x optical coupler, and XF-93 filter set) at 20x magnification. The images were acquired using the autofocus feature of the ArrayScan instrument, which entails the following steps. First, the camera focuses on channel 1 (Hoechst 33342), where nuclei are identified. Second, a Z offset of 1 um is used for capturing mitochondria (MitoTracker Red). […]
SMILES,outcome,AC50
Nc1ccc(Oc2ccc(N)cc2)cc1,inactive,–
O=C1CCCO1,inactive,–
CS(=O)(=O)NC(=O)c1cc(Oc2ccc(C(F)(F)F)cc2Cl)ccc1[N+](=O)[O-],inactive,–
COC(=O)Nc1nc2ccccc2[nH]1,–,13.4 µM (active)
O=C(Nc1ccccc1)c1ccccc1I,inactive,–
Cc1ccc([N+](=O)[O-])cc1,inactive,–
CC(O)CCO (stereo not given),inactive,–
O=C(Oc1ccc(Br)cc1)N1CCN2CCC1CC2,–,96.3 µM (active)
CCCCCOC(=O)c1ccccc1C(=O)OCCCCC,–,95.9 µM (active)
CC(C)N(Cc1ccccc1)C(=O)C(C)(C)C,inactive,–
CC(C)(O)c1cnn2c(-c3ccc(F)c(-c4c(F)cccc4C#N)c3)cnc2n1,inactive,–
Oc1ccccc1Cl,inactive,–
C[N+](C)(C)CC1CO1 (stereo not given),inactive,–
CCN(CC)CCO,inactive,–
O=P(OCCCl)(OCCCl)OCCCl,inactive,–
Clc1ccc(C(c2ccc(Cl)cc2)C(Cl)(Cl)Cl)cc1,inactive,–
CCCCCCCCCCCCCN1CC(C)OC(C)C1 (stereo not given),–,70.4 µM (active)
ClC1=C(Cl)C2(Cl)C3C(Cl)C=CC3C1(Cl)C2(Cl)Cl (stereo not given),–,26.7 µM (active)
CCC[CH2][Sn]([Cl])([CH2]CCC)[CH2]CCC,–,0.0548 µM (active)
CCN(CC)N=O,inactive,–

SMILES,outcome,AC50
C=CCc1ccc2c(c1)OCO2,inactive,–
N#CC(Br)Br,inactive,–
N#CC(Br)(Br)C(N)=O,inactive,–
C1=Cc2cccc3cccc1c23,inactive,–
CN(C)c1ccc(C(=O)c2ccc(N(C)C)cc2)cc1,–,0.639 µM (active)
[Cl-].[Cl-].[Hg+2],inactive,–
CCCSC(=O)N(CCC)CCC,inactive,–
ClCCOCCCl,inactive,–
CCCCOC(=O)c1ccccc1C(=O)OCc1ccccc1,–,92.5 µM (active)
C[C@]12C=CC3=C4CCC(=O)C=C4CC[C@H]3[C@@H]1CC[C@@H]2O,inactive,–
Clc1ccc(C(c2ccc(Cl)cc2)C(Cl)Cl)cc1,–,90.9 µM (active)
CCNS(=O)(=O)C(F)(F)C(F)(F)C(F)(F)C(F)(F)C(F)(F)C(F)(F)C(F)(F)C(F)(F)F,–,36.4 µM (active)
OCCCBr,inactive,–
O=[N+]([O-])C(Br)(CO)CO,inactive,–
Clc1ccccc1Cl,inactive,–
CO[C@@H]1[C@H](OC(=O)NC(=O)CCl)CC[C@]2(CO2)[C@H]1[C@@]1(C)O[C@@H]1CC=C(C)C,inactive,–
CC(C)(C)OOC(C)(C)CCC(C)(C)OOC(C)(C)C,–,55.1 µM (active)
CCCCC(CC)COC(=O)c1ccc(C(=O)OCC(CC)CCCC)c(C(=O)OCC(CC)CCCC)c1 (stereo not given),inactive,–
[O-][Cl+]O,inactive,–
Cc1ccc(N)cc1,inactive,–
